{"source": "PubChem BioAssay (NCATS)", "note": "Records with an inconclusive call do not appear. Where a call stands in place of a potency, no number is given. Active and inactive are the calls of the source. Calls follow the shape of the dose curve; as a rule, active = well fitted activation curve with a large enough effect; inconclusive = small, poorly fitted or top-dose-only effect; inactive = flat fitted curve, though single readings scatter. Potency is read from the fitted curve at half-maximal effect.", "data": [{"molecular_target": "Cellular tumor antigen p53 (Homo sapiens) (UniProt P04637)", "sequence (P04637 whole entry, looked up)": "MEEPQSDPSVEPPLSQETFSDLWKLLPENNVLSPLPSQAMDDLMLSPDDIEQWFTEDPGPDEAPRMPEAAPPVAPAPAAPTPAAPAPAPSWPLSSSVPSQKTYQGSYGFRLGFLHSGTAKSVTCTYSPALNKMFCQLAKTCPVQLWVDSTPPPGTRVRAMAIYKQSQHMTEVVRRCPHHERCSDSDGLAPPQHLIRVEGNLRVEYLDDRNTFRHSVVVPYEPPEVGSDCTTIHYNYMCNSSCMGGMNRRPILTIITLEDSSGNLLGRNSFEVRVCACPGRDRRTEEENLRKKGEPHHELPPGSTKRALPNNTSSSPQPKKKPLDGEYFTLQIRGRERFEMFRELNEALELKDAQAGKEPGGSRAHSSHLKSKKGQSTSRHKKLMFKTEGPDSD", "test": "Primary qHTS for small molecule compounds that upregulate eGFP-tagged delta133p53alpha (in C-terminal) cells. (AID 2060324)", "conditions": "NCI-H358 delta133p53alpha-eGFP (C-terminal tag), GFP fluorescence imaging, 24 h; series mostly up to 57.5 µM", "how_it_was_run": "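NCI-H358 cells with doxycycline-inducible D133p53a-eGFP (C-terminal tag), pre-induced 24 h with 100 ng/ml doxycycline, plated 800/well in doxycycline-free medium and treated 24 h at 37 °C with compound titrations. Cells were then fixed and Hoechst-stained, and GFP intensity was read by laser scanning cytometry.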", "values": [{"smiles": "CN1CCC(c2c[nH]c3ccc(O)cc23)CC1", "Potency": "inactive"}, {"smiles": "N[C@@]1(C(=O)O)CC[C@@H](C(=O)O)C1", "Potency": "inactive"}, {"smiles": "C#CCOC(=O)C1=CCCN(C)C1", "Potency": "inactive"}, {"smiles": "O=C1C=CC(=O)C=C1", "Potency": "inactive"}, {"smiles": "CCCN(CCC)CCc1ccc(O)c(O)c1", "Potency": "inactive"}, {"smiles": "NC(=NCCC[C@H](N)C(=O)O)N[N+](=O)[O-]", "Potency": "inactive"}, {"smiles": "CC(C)(O)[C@@H]1C2OC(=O)[C@@H]1[C@]1(O)C[C@H]3O[C@]34C(=O)O[C@H]2[C@]14C", "note": "(tested in a mixture with another compound)", "Potency": "inactive"}, {"smiles": "Oc1ccc2c3c1O[C@H]1c4[nH]c5c(c4C[C@@]4(O)[C@@H](C2)N(CC2CC2)CC[C@]314)C[C@@]1(O)[C@H]2Cc3ccc(O)c4c3[C@@]1(CCN2CC1CC1)[C@H]5O4", "Potency": "inactive"}, {"smiles": "CN1CCc2cccc(Cl)c2CC1", "Potency": "inactive"}, {"smiles": "Cc1o[nH]c(=O)c1CC(N)C(=O)O", "note": "(stereo not given)", "Potency": "inactive"}, {"smiles": "CCN1C[C@@]2(COC)C3[C@@H](OC)C4[C@@H]1C3([C@@H]1C[C@]3(O)[C@H](OC(=O)c5ccccc5)[C@@H]1[C@]4(OC(C)=O)[C@@H](O)[C@@H]3OC)[C@H](OC)C[C@H]2O", "Potency": "inactive"}, {"smiles": "S=C(NC1CCCCC1)N1CCC(c2cnc[nH]2)CC1", "Potency": "inactive"}, {"smiles": "COc1ccc2c(c1O)-c1cccc3c1[C@@H](C2)N(C)CC3", "Potency": "inactive"}, {"smiles": "NCCc1c[nH]c2ccc(O)cc12", "Potency": "inactive"}, {"smiles": "C[C@H]1C2Cc3ccc(O)cc3[C@@]1(C)CCN2CC1CC1", "Potency": "inactive"}, {"smiles": "[Cl-].[Cl][Pt].[NH2-].[NH2-].c1ccncc1", "Potency": "inactive"}, {"smiles": "c1ccc2c(c1)[I+]c1ccccc1-2", "Potency": "23.9 µM (active)"}, {"smiles": "N#CCCN", "Potency": "inactive"}, {"smiles": "CP(=O)(O)C1=CCNCC1", "Potency": "inactive"}, {"smiles": "CN1CCc2cc(O)cc3c2[C@H]1Cc1ccc(O)c(O)c1-3", "Potency": "inactive"}, {"smiles": "COC(=O)N1CCN(C(=O)Cc2ccc(Cl)c(Cl)c2)C(CN2CCCC2)C1", "note": "(stereo not given)", "Potency": "inactive"}, {"smiles": "NC(=O)COc1c(F)cc(SCCNS(=O)(=O)c2ccccc2)cc1F", "Potency": "inactive"}, {"smiles": "C[N+](C)(C)CC#CCOC(=O)Nc1cccc(Cl)c1", "Potency": "inactive"}, {"smiles": "NCC(CP(=O)(O)O)c1ccc(Cl)cc1", "note": "(stereo not given)", "Potency": "inactive"}, {"smiles": "C[C@@H](N)Cc1cnc[nH]1", "Potency": "inactive"}, {"smiles": "O=C(O)Cc1cnc[nH]1", "Potency": "inactive"}, {"smiles": "OCc1cnc[nH]1", "Potency": "inactive"}, {"smiles": "O=C1NCN(c2ccccc2)C12CCN(CC1COc3ccccc3O1)CC2", "note": "(stereo not given)", "Potency": "inactive"}, {"smiles": "CCCN1CCC[C@@H]2Cc3nc(N)ncc3C[C@H]21", "Potency": "inactive"}, {"smiles": "CCCN(CCC)C1Cc2cc(OC)c(OC)cc2C1", "Potency": "inactive"}, {"smiles": "CC(=O)[C@H]1CC[C@H]2[C@@H]3CC[C@H]4C[C@H](O)CC[C@]4(C)[C@H]3C(=O)C[C@]12C", "Potency": "inactive"}, {"smiles": "CCNC(=O)[C@H]1O[C@@H](n2cnc3c(N)ncnc32)[C@H](O)[C@@H]1O", "Potency": "inactive"}, {"smiles": "CNCCc1ccc(O)c(O)c1", "Potency": "inactive"}, {"smiles": "NC1CC1c1ccccc1", "note": "(stereo not given)", "Potency": "inactive"}, {"smiles": "NC(CCCCCP(=O)(O)O)C(=O)O", "note": "(stereo not given)", "Potency": "inactive"}, {"smiles": "CC(C)NC(C)Cc1ccc(I)cc1", "note": "(stereo not given)", "Potency": "inactive"}, {"smiles": "CCCN(CCC)[C@H]1CCc2c(F)ccc(O)c2C1", "Potency": "inactive"}, {"smiles": "CC(O)(CS(=O)(=O)c1ccc(F)cc1)C(=O)Nc1ccc(C#N)c(C(F)(F)F)c1", "note": "(stereo not given)", "Potency": "inactive"}, {"smiles": "c1ccc2cc(CC3=NCCN3)ccc2c1", "Potency": "inactive"}, {"smiles": "O=c1ccc2[nH]cc(C3=CCNCC3)c2[nH]1", "Potency": "inactive"}]}]}
